# Screens: PubChem, several laboratories
# CYP2C9 act = human CYP2C9 activators, primary screen, biochemical, luminescence. AID 1024, 2008. activation factor at 5 µM. hit rate 1.4% among 96,000. recombinant CYP2C9, luciferin-H conversion; stronger effect = higher value; factor 1 = untreated enzyme, 0 = blocked;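 active = activation factor of 2 or more for CYP2C9 at a 5 µM dose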;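 note: 0 = sulfaphenazole-blocked wells and 1 = vehicle-only wells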
# CYP2C9 inhib = blockers of cytochrome P450 2C9 activity – biochemical, luminescence, ADME assay, primary screen. CYP2C9 Supersomes, luciferin-H conversion. inhibition, % at 5 µM. hit rate 20% among 96,000. AID 777, 2007;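 active = blocking of liver enzyme CYP2C9 beyond about 50% at 5 µM, limit read from the data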
# Cav32 inh = Cav3.2 calcium influx blockers – cell-based, Fluo-4 calcium fluorescence, FDSS, MLSMR library, primary screen; Voltage-dependent T-type calcium channel subunit alpha-1H (Homo sapiens), O95180; Cav3.2-expressing cells; stronger effect = lower value; B-score at 10 µM; hit rate 4% among 100,000;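 active = single-dose well whose peak fluorescence ratio is a statistical outlier from its plate by either plate-standardised score or position-corrected B-score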
# CYP2C19 activ = human CYP2C19 activators, primary screen, biochemical, luminescence | Cytochrome P450 2C19 (Homo sapiens), P33261 | recombinant CYP2C19, luciferin-H EGE luminescence; stronger effect = higher value; 0 = fully inhibited enzyme, 1 = untreated enzyme | activation factor at 5 µM | 96,000 tested, under 10 active;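 active = activation factor of at least 2 at 5 µM in the primary screen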;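 note: 0 = wells with 2.5 mM tranylcypromine and 1 = vehicle-only wells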
# CYP2C19 inh = blockers of cytochrome P450 2C19 activity – biochemical, luminescence, ADME assay, primary screen; P33261; CYP2C19 Supersomes, luciferin-H EGE luminescence, 30 min; inhibition, % at 5 µM; hit rate 21% among 96,000;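 active = CYP2C19 inhibition above a set limit at 5 µM in the primary screen, cut at about 50% in these data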;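 note: plate controls were negative control wells for no effect and 2.5 mM tranylcypromine positive control for full effect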
# Numbers without * were called inactive; . = not tested or not shown. This is a sample that favours compounds with a hit; in the whole collection about 27% have one here.
SMILES,CYP2C9 act,CYP2C9 inhib,Cav32 inh,CYP2C19 activ,CYP2C19 inh
CCCCNc1nc(CC)c2c(c1C#N)CCCC2,0.6,38,-0.07,0.7,26
CC(C)(C)NS(=O)(=O)c1ccc(CCC(=O)Nc2cc(Cl)ccc2Oc2ccccc2)cc1,0.1,90*,-5.3*,0.3,73*
COC(=O)c1ccccc1NC(=O)CSc1nnc(COc2cccc(OC)c2)n1C,0.8,25,-0.72,0.7,32
Cc1cc(C)c2c(n1)nn1c(NCCCn3ccnc3)cc(C)nc21,0,96*,.,0.3,69*
Cc1ccc(-c2nnc(-c3ccc(NC(=O)Cc4cccs4)cc3)o2)cc1,0.2,84*,0.77,0.5,53*
Cc1ccccc1C(=O)N1CCN(c2ccc([N+](=O)[O-])c(NCc3ccco3)c2)CC1,0.7,34,0.12,0.8,21
COc1ccccc1-c1nnc(SCC(=O)OC(C)C)o1,1.3,-34,-0.77,0.4,59*
COC(=O)C1CN(S(=O)(=O)c2ccc(C)cc2)CCN1S(=O)(=O)c1ccc(C)cc1 (stereo not drawn),1.1,-13,-0.36,0.9,9
CC(C)NC(=O)CCCOc1ccc(Cl)cc1Cl,0.8,25,-0.45,0.4,59*
O=C(NCCN1CCN(c2ccccc2)CC1)C1CCN(S(=O)(=O)N2CCOCC2)CC1,0.9,10,-0.46,1,3
CC(=O)Oc1ccc(/C=c2\sc3ncnn3c2=O)cc1,1,-3,-1.8,1.1,-5
COc1ccc(C2C(C(=O)Nc3cccnc3)=C(C)Nc3nc(-c4cccs4)nn32)cc1OC (stereo not drawn),0.5,48,0.55,0.9,10
CS(=O)(=O)N1CCC(C(=O)Nc2ccc3c(c2)OCCO3)CC1,1.1,-7,0.28,1,-1
CCN(CCNC(=O)C1CCCN(S(=O)(=O)c2cnc[nH]2)C1)c1ccccc1 (stereo not drawn),0.1,95*,1.4,0.1,90*
O=C(Nc1nnc(-c2ccc(F)cc2)o1)c1ccco1,.,.,-0.6,.,.
Cc1ccc(S(=O)(=O)N2CCC(C(=O)NCCc3ccc(S(N)(=O)=O)cc3)CC2)cc1,1,-4,-1.9,0.9,9
C(=N\N1CCN(Cc2cccc3ccccc23)CC1)/c1cccnc1,1,-2,-1.1,0.7,31
CCOC(=O)c1c(NC(N)=O)sc(C)c1C,0.5,52*,0.82,0.8,24
O=C(C1Cc2ccccc2CN1S(=O)(=O)c1cccs1)N1CCCCC1 (stereo not drawn),0.9,8,0.21,0.7,26
CCN1/C(=C(\O)c2ccccc2)C(=O)c2ccccc2S1(=O)=O,1,0,-3.8*,1,4
O=C(c1ccccc1CCc1ccccc1)N1CCOCC1,1.1,-11,-0.053,0.6,40
Cn1c(Cn2nnc3ccccc32)nnc1SCC(N)=O,1.2,-19,0.017,1.2,-20
O=C(CSc1ccc(Cl)cc1)Nc1cccc(NC(=O)c2ccco2)c1,0.2,77*,-3.2,0.6,39
CCSc1c(-c2ccccc2)nc2c(C)cccc2c1C(=O)O,0.2,78*,0.22,1,-1
CCCc1nnc(NC(=O)CSc2ncn[nH]2)s1,0.9,6,-1.5,0.6,36
SMILES,CYP2C9 act,CYP2C9 inhib,Cav32 inh,CYP2C19 activ,CYP2C19 inh
c1nc(N2CCC3(CC2)OCCO3)c2c3c(sc2n1)CCCC3,0.4,63*,-0.23,0.1,85*
CCOc1ccc(NC(=O)CN2CCN(CC(=O)Nc3ccc(Cl)c(C(F)(F)F)c3)CC2)cc1,0.7,32,-6.2*,0.8,23
C/C(CC(C)(C)C1CCCCC1)=N\NC(N)=S,0.7,35,-4.6*,0.1,93*
O=C1CSC(c2cn(-c3ccccc3)nc2-c2cccs2)N1CC1CCCO1 (stereo not drawn),0.2,80*,-5*,0.3,73*
CN(C)CCNc1oc(-c2cccc(Cl)c2)nc1C#N,0.9,9,0.26,1,2
CCC(NS(=O)(=O)c1ccc(C)cc1)C(=O)Nc1ccc(NC(C)=O)cc1 (stereo not drawn),0.5,46,-0.17,0.3,70*
O=C(CCSCc1ccccc1Cl)N1CCN(c2cccc(Cl)c2)CC1,0.4,63*,-4.2,0.9,14
CC(=N\O)/C(CN(C)C)=N/O,0.9,6,0.71,1,4
c1csc(-c2csc3nc(CN4CCOCC4)nc(NCc4ccc5c(c4)OCO5)c23)c1,0.2,84*,-7.6*,0.2,79*
O=C(COc1ccccc1Cl)Nc1ccc2c(c1)OCCO2,0.8,22,-1.4,0.7,30
Cc1cc(NCCCn2ccnc2)n2nc(-c3ccc(F)cc3)cc2n1,0,98*,0.03,0,97*
Cc1cc(OCC(=O)Nn2cnnc2)ccc1Br,0,100*,0.99,0,100*
COc1nc(OCCNC(=O)Nc2ccccc2)nc(N(C)C)n1,0.5,46,-1.3,0.3,71*
Brc1ccc2ncnc(Nc3ccc(N4CCOCC4)cc3)c2c1,1.1,-8,-0.11,0.9,10
O=C(Cc1cccs1)N(c1ccc(Cl)cc1)C1C=CS(=O)(=O)C1 (stereo not drawn),0.8,24,-0.24,0.7,26
Cc1cc(Br)ccc1OCC(=O)NNC(=O)c1ccc(NC(=O)C2CC2)cc1,1,0,.,1,-2
N#Cc1c(-c2ccccc2Cl)cc(C2CC2)nc1N,1.5,-53,-0.48,0.3,74*
Cc1cccc(Nc2ccccc2C(=O)OCC(=O)N(C)C2CCS(=O)(=O)C2)c1C (stereo not drawn),1.1,-13,-3.4*,1,-5
O=C(CSc1cccc2cccnc12)OCC(=O)c1ccccc1,2.6*,-157,-0.068,0.7,28
COc1ccc(OC)c(S(=O)(=O)NCCO)c1,1.1,-7,0.48,1.1,-8
Cc1nc(C(F)(F)F)c(C(=O)NC(=O)Nc2ccccc2)s1,0.8,18,0.003,0.8,21
CCCC(=O)N(CCN(C(=O)CCC)c1ccccc1)c1ccccc1,.,.,-4.1*,.,.
C=COC(=O)CSc1nc(-c2cccs2)ccc1C#N,0.9,15,-0.34,1,-3
Cc1ccc(NC(=O)CCn2cccc2)cc1,0.6,37,-2.4,0.1,92*
O=C1c2ccccc2S(=O)(=O)N1CC(O)COc1ccc(Cl)cc1 (stereo not drawn),0.3,67*,-2.3,0,100*
